A short description of test [1]: qHTS assay to identify small molecule antagonists of the estrogen related receptor (ERR) signaling pathway from Tox21 library - cell viability counter screen (AID 1224834). Note: nearly all actives have a fitted effect of over 30% in size. Note: potency is the fitted concentration of half-maximal effect. The procedure, abridged: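 Viability readout (CellTiter-Fluor fluorescence, 30 min at 37 C) multiplexed with the ERR assay; cells treated 17.5 h at 37 C with compounds delivered in DMSO.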
(Quantitative high-throughput screening tests each substance at several concentrations.)

Test [2] addresses Luciferin 4-monooxygenase (Photinus pyralis) (UniProt P08659). The experiment in a line: qHTS assay to identify small molecule inhibitors of firefly luciferase (AID 1224835). Note: series mostly up to about 120 µM; nearly all actives have a fitted effect of over 25% in size. Put shortly: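 Quantitative HTS format; KM concentrations of both substrates. Purified P. pyralis FLuc activity quantified from luminescence images.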
Test [3] can be described thus: qHTS assay to identify small molecule antagonists of the constitutive androstane receptor (CAR) signaling pathway - cell viability counter screen (AID 1224837). Note: nearly all actives have a fitted effect of over 45% in size. Note: potency is the fitted concentration of half-maximal effect. The procedure, abridged: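 Fluorescence from CellTiter-Fluor served as the viability signal. Human hepatoma HepG2 cells stably bearing hCAR and CYP2B6-2.2kb received compound plus CITCO (50 nM final) for 23 hr.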

The target in test [4] is Nuclear receptor subfamily 1 group I member 3 (Homo sapiens) (UniProt Q14994). The experiment in a line: qHTS assay to identify small molecule agonists of the constitutive androstane receptor (CAR) signaling pathway (AID 1224839). Note: nearly all actives have a fitted effect of over 15% in size. Note: potency is the fitted concentration of half-maximal effect. The procedure, abridged: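 Double-stable HepG2 cells (hCAR, CYP2B6-2.2kb) seeded 4 h before compound addition. Exposure 24 h with 0.75 uM PK11195 final. Luciferase detected by ONE-Glo.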

Test [5] is described as follows: qHTS assay to identify small molecule antagonists of the estrogen related receptor signaling pathway with the pleiotropic PPARgamma coactivator (PGC) from Tox21 10K library - cell viability counter screen (AID 1224840; active = well fitted cell-killing curve with a large enough effect in the repeat runs, not every such curve was filed as active; note: nearly all actives have a fitted effect of over 40% in size; note: potency is the fitted concentration of half-maximal effect). The procedure, abridged:
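Compounds in DMSO, alongside positive and negative controls, were pinned onto PGC/ERR cells (2,000 per well). Exposure lasted 17.5 hours at 37 C, followed by a 30-minute CellTiter-Fluor incubation and fluorescence reading.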

The target in test [6] is Thyrotropin receptor (Homo sapiens) (UniProt P16473). Briefly: qHTS assay to identify small molecule agonists of the thyroid stimulating hormone receptor (TSHR) signaling pathway (AID 1224843; calls by dose curve; note: nearly all actives have a fitted effect of over 45% in size). Put shortly:
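TSHR-expressing HEK293 cells (800 per well) were exposed to compounds for 30 min at room temperature. cAMP was then detected by HTRF competition with cAMP-d2 and anti-cAMP cryptate, read after 1 h at room temperature. Fifteen concentrations, triplicate.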

For test [7], the target named is Nuclear receptor subfamily 1 group I member 3 (Homo sapiens) (UniProt Q14994). Briefly: qHTS assay to identify small molecule antagonists of the constitutive androstane receptor (CAR) signaling pathway (AID 1224838).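 Note: HepG2 cells stably expressing hCAR with CYP2B6 luciferase reporter stimulated by CITCO; nearly all actives have a fitted effect of over 40% in size.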 Note: potency is the fitted concentration of half-maximal effect. Put shortly:
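Quantitative HTS in double-stable HepG2-CYP2B6-hCAR cells. After 4 h plating, cells get compound (15 concentrations) and CITCO at 50 nM final, incubate 24 h at 37 C, then ONE-Glo luminescence is read.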

A short description of test [8]: qHTS assay to identify small molecule antagonists of the estrogen related receptor signaling pathway with the pleiotropic PPARgamma coactivator (PGC) from Tox21 10K library (AID 1224841; call rule not given here; note: actives are mostly falling curves and most rising ones were filed inactive; nearly all actives have a fitted effect of over 50% in size; note: potency is the fitted concentration of half-maximal effect). The procedure, abridged:
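Compound exposure ran 18 hours at 37 C in PGC/ERR cells (2,000/well) that had first rested 6 hours in a 37 C/5% CO2 incubator. Luciferase activity was then detected with One-Glo after a 30-minute room-temperature step.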

Test [9] can be described thus: qHTS assay to identify small molecule agonists of the estrogen related receptor signaling pathway with the pleiotropic PPARgamma coactivator (PGC) from Tox21 10K library (AID 1224842). Note: nearly all actives have a fitted effect of over 15% in size. The procedure, abridged:
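PGC/ERR reporter cells (NTP line) were seeded 2,000 per well, rested 6 h at 37 C/5% CO2, then pin-dosed with compounds in DMSO for 18 h at 37 C; luciferase read by One-Glo luminescence after 30 min at room temperature.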

Test [10] in a line: qHTS assay to identify small molecule agonists of the constitutive androstane receptor (CAR) signaling pathway - cell viability counter screen (AID 1224836). Note: nearly all actives have a fitted effect of over 45% in size. Note: potency is the fitted concentration of half-maximal effect. The procedure, abridged:
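Using CellTiter-Fluor, viability of HepG2 cells harbouring hCAR and CYP2B6-2.2kb was measured following 23 h incubation with a 15-concentration compound series plus PK11195 (0.75 uM final).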

Among the data in PubChem BioAssay (Tox21) are Potency values, retold here.

Results filed as inconclusive are left out. The source made the active and inactive calls. Unless noted, calls come from the whole dose curve; as a rule, active = well fitted curve in the direction sought with a large enough effect in the repeat runs; inconclusive = weak or mixed curves; inactive = no such curve, though single readings can be large; an effect the other way counts as inactive or inconclusive.

Luciferin 4-monooxygenase (Photinus pyralis), sequence (P08659 whole entry, looked up): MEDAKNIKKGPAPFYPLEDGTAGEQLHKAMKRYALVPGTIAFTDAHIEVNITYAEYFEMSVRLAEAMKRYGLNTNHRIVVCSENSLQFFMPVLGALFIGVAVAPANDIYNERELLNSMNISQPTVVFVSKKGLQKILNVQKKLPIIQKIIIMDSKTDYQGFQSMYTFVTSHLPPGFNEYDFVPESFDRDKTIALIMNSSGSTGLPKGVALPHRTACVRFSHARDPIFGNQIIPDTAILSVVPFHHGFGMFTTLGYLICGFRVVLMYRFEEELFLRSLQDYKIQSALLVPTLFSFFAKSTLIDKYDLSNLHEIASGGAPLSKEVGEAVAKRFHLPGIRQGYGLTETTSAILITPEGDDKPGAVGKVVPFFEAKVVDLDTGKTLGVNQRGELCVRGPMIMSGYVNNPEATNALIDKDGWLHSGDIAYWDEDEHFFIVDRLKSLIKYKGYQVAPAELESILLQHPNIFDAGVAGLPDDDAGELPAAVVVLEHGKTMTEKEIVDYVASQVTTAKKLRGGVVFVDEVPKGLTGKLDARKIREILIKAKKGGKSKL
Thyrotropin receptor (Homo sapiens), sequence (P16473 whole entry, looked up): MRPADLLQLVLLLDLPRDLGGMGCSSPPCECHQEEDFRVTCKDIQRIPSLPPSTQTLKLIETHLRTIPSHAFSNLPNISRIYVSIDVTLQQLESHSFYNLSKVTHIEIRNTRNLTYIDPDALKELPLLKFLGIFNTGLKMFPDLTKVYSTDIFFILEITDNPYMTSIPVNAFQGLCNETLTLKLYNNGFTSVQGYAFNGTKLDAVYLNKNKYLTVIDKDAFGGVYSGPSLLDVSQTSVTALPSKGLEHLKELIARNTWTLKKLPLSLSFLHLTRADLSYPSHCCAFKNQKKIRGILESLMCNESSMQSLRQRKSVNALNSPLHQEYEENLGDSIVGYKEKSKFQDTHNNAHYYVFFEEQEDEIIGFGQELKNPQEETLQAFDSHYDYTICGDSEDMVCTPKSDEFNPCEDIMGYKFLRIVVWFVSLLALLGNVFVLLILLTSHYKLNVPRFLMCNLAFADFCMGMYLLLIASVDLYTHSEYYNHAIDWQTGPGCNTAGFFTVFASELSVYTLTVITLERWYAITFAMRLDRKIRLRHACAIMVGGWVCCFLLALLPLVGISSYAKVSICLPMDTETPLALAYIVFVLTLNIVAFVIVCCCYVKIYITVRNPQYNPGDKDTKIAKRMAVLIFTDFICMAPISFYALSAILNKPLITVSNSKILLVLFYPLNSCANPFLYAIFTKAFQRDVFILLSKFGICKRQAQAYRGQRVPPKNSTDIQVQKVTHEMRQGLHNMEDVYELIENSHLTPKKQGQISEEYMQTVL
Nuclear receptor subfamily 1 group I member 3 (Homo sapiens), sequence (Q14994 whole entry, looked up): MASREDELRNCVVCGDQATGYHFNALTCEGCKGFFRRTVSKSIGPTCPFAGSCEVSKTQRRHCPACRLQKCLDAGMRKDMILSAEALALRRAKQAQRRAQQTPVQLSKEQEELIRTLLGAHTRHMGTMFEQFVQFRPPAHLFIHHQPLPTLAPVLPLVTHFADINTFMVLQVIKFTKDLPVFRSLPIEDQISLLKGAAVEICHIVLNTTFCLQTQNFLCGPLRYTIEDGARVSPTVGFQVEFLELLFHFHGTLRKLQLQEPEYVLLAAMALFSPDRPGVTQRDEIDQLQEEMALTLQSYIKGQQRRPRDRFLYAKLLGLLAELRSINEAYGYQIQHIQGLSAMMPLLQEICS

Take `C=CCBr`: the Potency entry in test [1], in test [2], in test [3], in [4], in [5] and in test [6] was “inactive” each time.

As for `C=CC(=C)C`, the Potency result in test [1], in test [2], in [3], in [5] and in test [6] was “inactive” throughout.

As for `CCOC(=O)CCN(SN(C)C(=O)Oc1cccc2c1OC(C)(C)C2)C(C)C`, the Potency result in test [1], in [2], in test [3], in [7], in [9] and in [6] was “inactive” each time. In addition, the Potency is 27.3 µM (active) in test [4] and 30.6 µM (active) in [8].

Take `O=[N+]([O-])c1cc(C(F)(F)F)c(Cl)c([N+](=O)[O-])c1Nc1ncc(C(F)(F)F)cc1Cl`: the Potency in [1] was 27.3 µM (active); in test [10], 15.4 µM (active); in test [3], 15.4 µM (active); in [7], 13.7 µM (active); in test [5] it was 8.63 µM (active). Besides, the Potency result in test [4] is “inactive”.

For the compound `CCOP(=O)(Sc1ccccc1)Sc1ccccc1`, the Potency result in [1], in test [2], in test [3] and in [5] was “inactive” throughout. For the same compound, in test [4], the Potency was 21.7 µM (active).

As to `CCCC[N+]1(C)CCCC1` (tested in a mixture with another compound), the Potency entry in test [1], in [2], in test [3] and in [5] was “inactive” each time.

`CC(C)C(Nc1ccc(C(F)(F)F)cc1Cl)C(=O)OC(C#N)c1cccc(Oc2ccccc2)c1` (stereo unspecified): the Potency result in [1], in test [2], in test [3], in test [7] and in test [5] was “inactive” throughout.

Consider `N#Cc1sc2c(=O)c3ccccc3c(=O)c=2sc1C#N`, for which the Potency was 48.6 µM (active) in test [1]; 8.63 µM (active) in test [10]; 6.11 µM (active) in test [3]; 8.63 µM (active) in test [7]; 2.17 µM (active) in test [4]; 48.6 µM (active) in [5]. Further, the Potency entry in test [9] was “inactive”.

Turning to `C=CC(=O)[O][Sn]([CH2]CCC)([CH2]CCC)[CH2]CCC`, the Potency in test [1] is 3.06 µM (active); in test [10], 1.22 µM (active); in test [3], 1.93 µM (active); in test [7], 0.486 µM (active); in test [5], 1.72 µM (active); in test [8], 13.7 µM (active). Further, the Potency entry in [4] and in test [9] was “inactive” in each case.

Regarding `CSC1=N[C@@](C)(c2ccccc2)C(=O)N1Nc1ccccc1`, the Potency entry in test [1], in test [2], in test [3] and in test [5] was “inactive” throughout. Also, the Potency in test [4] was 19.3 µM (active).

For the compound `N#Cc1c2ccccc2cc2ccccc12`, the Potency entry in test [1], in test [2], in test [4], in test [8], in [9] and in test [6] was “inactive” in each case.

As to `CCOC(=O)Cc1ccccc1`, the Potency result in test [1], in [2], in [3], in test [7], in [4] and in test [5] was “inactive” throughout. Besides, the Potency entry in test [6] is “inactive”.

With `CC1CN1` (stereo unspecified), the Potency entry in [1], in test [10], in test [3], in test [4], in test [5] and in test [6] was “inactive” in each case.

As to `C[N+]1(C)[C@@H]2CC[C@H]1CC(OC(=O)C(CO)c1ccccc1)C2` (stereo partly specified), the Potency entry in [1], in test [10], in [3], in [5] and in test [6] was “inactive” in each case.

For `[Cl-].[Cl-].[Cl-].[Yb+3]`, the Potency result in test [1], in [3] and in [5] was “inactive” each time.
